PubChem BioAssay (NCI)
Values joined by “and” are separate entries in the source; they are usually repeats but may differ in a detail not shown here. Equal entries are not always repeated. The panel holds about 83,000 compounds, 20% with a hit somewhere; the sample as a whole holds those more often.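 Growth was measured after 48 h exposure to one concentration of compound in 96-well plates. Values under 10 count as active.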 Active and inactive are the calls of the source.

Columns and labels:
Assay in all cases: NCI-60 one-dose screen, 48 h (100 = growth as untreated, 0 = no growth, -100 = all killed)
NCI-H23 lung = settings: 10 µM unless noted
NCI-H226 lung = settings: 10 µM unless noted
NCI-H322M lung = settings: 10 µM unless noted
HOP-62 NSCLC = settings: 10 µM unless noted
NCI-H460 lung = settings: 10 µM unless noted
HOP-92 NSCLC = settings: 10 µM
NCI-H522 lung = settings: 10 µM unless noted
A549/ATCC NSCLC = settings: 10 µM unless noted
786-0 renal = settings: 10 µM unless noted
COLO 205 colon = settings: 10 µM unless noted
DU-145 prostate = settings: 10 µM unless noted
K-562 leukemia = settings: 10 µM unless noted
MALME-3M melanoma = settings: 10 µM unless noted
RXF 393 renal = settings: 10 µM unless noted
SF-268 CNS = settings: 10 µM unless noted
SF-295 CNS = settings: 10 µM unless noted
SF-539 CNS = settings: 10 µM unless noted
UACC-257 melanoma = settings: 10 µM unless noted
M14 melanoma = settings: 10 µM unless noted
MDA-MB-231 breast = settings: 10 µM unless noted

| Compound | growth (NCI-H23 lung) | growth (NCI-H226 lung) | growth (NCI-H322M lung) | growth (HOP-62 NSCLC) | growth (NCI-H460 lung) | growth (HOP-92 NSCLC) | growth (NCI-H522 lung) | growth (A549/ATCC NSCLC) | growth (786-0 renal) | growth (COLO 205 colon) | growth (DU-145 prostate) | growth (K-562 leukemia) | growth (MALME-3M melanoma) | growth (RXF 393 renal) | growth (SF-268 CNS) | growth (SF-295 CNS) | growth (SF-539 CNS) | growth (UACC-257 melanoma) | growth (M14 melanoma) | growth (MDA-MB-231 breast) |
| --- | --- | --- | --- | --- | --- | --- | --- | --- | --- | --- | --- | --- | --- | --- | --- | --- | --- | --- | --- | --- |
| O=C1c2ccccc2C(=O)C(Cl)C1Cl (stereo not given) | 83.8% (inactive) | -74.2% (active) | 96.1% (inactive) | 87.9% (inactive) | 101% (inactive) | -62.4% (active) | -65% (active) | 104% (inactive) | 16.8% (inactive) | -94.3% (active) | 97.8% (inactive) | -7.91% (active) | -98.5% (active) | -9.44% (active) | 87.5% (inactive) | 94.3% (inactive) | 89.5% (inactive) | 0.891% (active) | 76.7% (inactive) |  |
| Oc1cc[c]([Hg][Cl])cc1 | 87.8% (inactive) | 113% (inactive) | 93.4% (inactive) | 123% (inactive) | 88.8% (inactive) | 161% (inactive) | -47% (active) | 99.3% (inactive) | 102% (inactive) | 130% (inactive) | 94.3% (inactive) | 60.2% (inactive) | 94.2% (inactive) | 116% (inactive) | 95.4% (inactive) | 113% (inactive) | 121% (inactive) | 99.6% (inactive) | 91.1% (inactive) |  |
| COc1cccc2c1cc([N+](=O)[O-])c1c(C(=O)O)cc3c(c12)OCO3 | 56.4% (inactive) and 93% (inactive) | 79.8% (inactive) and 107% (inactive) | 50.4% (inactive) and 99% (inactive) | 82.4% (inactive) and 101% (inactive) | 33.5% (inactive) and 106% (inactive) | 84% (inactive) | 35% (inactive) and 63.9% (inactive) | 76.6% (inactive) and 116% (inactive) | 77.3% (inactive) and 98.8% (inactive) | -25.3% (active) and -56.5% (active) | 15.6% (inactive) and 118% (inactive) | 73.5% (inactive) and 67.8% (inactive) | 106% (inactive) and 98.7% (inactive) | 49.1% (inactive) and 101% (inactive) | 45.9% (inactive) and 113% (inactive) | 44.9% (inactive) and 90.4% (inactive) | 71.9% (inactive) and 90% (inactive) | 97.7% (inactive) and 111% (inactive) | 84.5% (inactive) and 99% (inactive) | 88.4% (inactive) and 106% (inactive) |
| CCCCCCCCCCCC1CCCC(C)N1 (stereo not given) | 71.4% (inactive) | 94.8% (inactive) | 127% (inactive) | 86.5% (inactive) | 87.9% (inactive) | 15.8% (inactive) | -8.02% (active) | 97.2% (inactive) | 67.3% (inactive) | -33% (active) | 92.4% (inactive) | 6.23% (active) |  | 77.7% (inactive) | 73.5% (inactive) | 100% (inactive) | 97.5% (inactive) | 77.3% (inactive) | 95.3% (inactive) | 72% (inactive) |
| COC1CC(CC2CCC(C)C(C(C)C(=O)O)O2)OC2(OC(C)(C3CCC(C)(C4OC(C5OC(O)(CO)C(C)CC5C)CC4C)O3)CC2C)C1C (stereo not given) | 9.19% (active) | 22% (inactive) | 9.36% (active) | 10.1% (inactive) | 4.73% (active) |  | -55.7% (active) | 7.35% (active) | 6.74% (active) | -12% (active) | 17.5% (inactive) | -67.6% (active) | -96% (active) | 28% (inactive) | 10.7% (inactive) | -39.2% (active) | -49.1% (active) | 7.33% (active) | -71.9% (active) | -21.7% (active) |
| Cc1ccc(C(=O)OC(C(=O)O)C(OC(=O)c2ccc(C)cc2)C(=O)O)cc1 (stereo not given) (tested in a mixture with another compound) | 41.4% (inactive) | 51.1% (inactive) | 83.2% (inactive) | 66.1% (inactive) | 52.4% (inactive) | 17.7% (inactive) | 52.6% (inactive) | 71% (inactive) | 46% (inactive) | 48.9% (inactive) | 76% (inactive) | 11.1% (inactive) | 51.6% (inactive) | 54.1% (inactive) | 68.5% (inactive) | 61.8% (inactive) | 70.2% (inactive) | 46.1% (inactive) | 45.2% (inactive) |  |
| C[C@]12CC[C@H](O)CC1=CC[C@@H]1[C@@H]2CC[C@]2(C)C(=O)CC[C@@H]12 | 96% (inactive) | 102% (inactive) | 91% (inactive) | 96.4% (inactive) | 108% (inactive) |  | 48% (inactive) | 106% (inactive) | 92.6% (inactive) | 93.4% (inactive) | 122% (inactive) | 80.5% (inactive) | 80.9% (inactive) | 110% (inactive) | 106% (inactive) | 102% (inactive) | 100% (inactive) | 102% (inactive) | 101% (inactive) | 106% (inactive) |
| CCC(=O)OC1CCn2c1nc1c2C(=O)C(C)=C(N2CC2)C1=O (stereo not given) | -28.5% (active) | -23% (active) | -5.88% (active) | -29.4% (active) | -23.6% (active) | 80.9% (inactive) | -43% (active) | 2.51% (active) | -16.5% (active) | -74.3% (active) |  | 9.08% (active) | -60.4% (active) | -79.8% (active) | 7.54% (active) | 2.01% (active) | -33.6% (active) | -55.7% (active) | -58.1% (active) | 71.7% (inactive) |
| CC(=O)O[C@H]1C[C@@H]2OC3C=C(C)CCC3(C)[C@@]1(C)[C@@]21CO1 (stereo not given in full) | -32.5% (active) and -10.8% (active) | -24.8% (active) | -19.5% (active) | 17% (inactive) and -10.8% (active) | 0.408% (active) and -3.28% (active) | -21.3% (active) and -15.3% (active) | -46.4% (active) and -45.1% (active) | -9.42% (active) and -20.5% (active) | -15.6% (active) and -10.8% (active) | -61.6% (active) and -70.2% (active) | -10.8% (active) and -37.3% (active) | 3.64% (active) and -17.5% (active) | -35.1% (active) and -36% (active) | -21.4% (active) and -34.9% (active) | 1.16% (active) and -20.3% (active) | -26.1% (active) and 0.436% (active) | -24.5% (active) and -26.6% (active) | -26% (active) and -33.7% (active) | -81.2% (active) and -64.8% (active) | -12.8% (active) and -34.4% (active) |
| COC1=C(C)C(=O)C2=C(C1=O)C(CO)N1C(C#N)C3CC4C(C1C2N1CCOC41)N3C (stereo not given) | -45.1% (active) | -14.5% (active) | -23.7% (active) | -42% (active) | -14.9% (active) |  | -83.2% (active) | -3.64% (active) | -21.9% (active) | -74.5% (active) | 1.67% (active) | -45.3% (active) | -97.4% (active) | -88.9% (active) | -13.6% (active) | -29.7% (active) | -60.3% (active) | 2.61% (active) | -85.9% (active) | -11.9% (active) |
| CC1=C(CO)C2=C(C)C3(CC3)[C@@](C)(O)C(=O)C2=C1 | -18.2% (active) | -28.6% (active) | -24.9% (active) | -36% (active) | -1.95% (active) |  | -81.7% (active) | 2.23% (active) | -21.3% (active) | -40.1% (active) | -20.1% (active) | 26.3% (inactive) | -87.5% (active) | 8.42% (active) | 4.48% (active) | -8.22% (active) | -62.8% (active) | -1.44% (active) | -59.3% (active) | 4.5% (active) |
| CN1CCN(c2ccc([N+](=O)[O-])c3no[n+]([O-])c23)CC1 | -24.1% (active) | -71.9% (active) | -24.2% (active) | -98.3% (active) | -61.4% (active) | -23.1% (active) | -92.1% (active) | -48.7% (active) | -78.6% (active) | -83.3% (active) | -27.4% (active) | -18.4% (active) | -78.8% (active) | -92.8% (active) | -41.4% (active) | -52% (active) |  | -95.6% (active) | -65.2% (active) | -32.1% (active) |
| CC[C@](O)(C(=O)O)c1cc2n(c(=O)c1CO)Cc1cc3ccccc3nc1-2 | -22.8% (active) | -27.8% (active) | -5.59% (active) | 1.05% (active) | -6.64% (active) | -39% (active) | -50.6% (active) | -5.92% (active) | -21.9% (active) | -20.7% (active) | -30.7% (active) | -27.9% (active) | -38.2% (active) | 9.87% (active) | 8.53% (active) | -13.2% (active) | -48.2% (active) | 0.116% (active) | -26.5% (active) | 34.5% (inactive) |
